Laboratory results reported in PubChem BioAssay (NCATS).
Records with an inconclusive call do not appear. A call without a number means that no potency is given here. The source made the active and inactive calls. The call rests on the fitted dose curve; in most records, active means well fitted curve in the direction sought with a large enough effect; inconclusive means small, poorly fitted or top-dose-only effect, or another doubt; inactive means no such curve, though single readings can be large; an effect the other way counts as inactive or inconclusive. Numbered stars: 1 amine (or outer) side, 2 acyl side, 3 side chain; on linkers, the order of the positions; unused ones are H or OH. Bridge positions count the residues as written; N and C are the ends. Square brackets hold non-standard residues; d marks the D form. Peptide text beside a SMILES is read from it. I, II: the chains in the order shown. Actinocin(9to1) = Cc1c2oc3c(C)ccc(C(=O)[*:1])c3nc-2c(C(=O)[*:2])c(N)c1=O; NMeV = CN[C@H](C(=O)O)C(C)C; Sar = CNCC(=O)O

Key:
[1] = Cell Viability - LYMP2-003 (AID 965); details: LYMP2-003 lymphoblastoid cell viability; series mostly up to 92.2 µM;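 further: cells exposed to compounds for 24 h before reading; nearly all actives have a fitted effect of over 50% in size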; further: potency means the concentration at half of the fitted maximal effect
Summary of the method: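 Human lymphoblastoid cells (2500/well) were pre-incubated 5 hr at 37 C, then exposed to compounds over a concentration range for 24 hr at 37 C. Intracellular ATP was read by CellTiter-Glo luminescence; AC50 came from Hill-equation fits.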

[2] = Cell Viability - LYMP2-009 (AID 968); details: LYMP2-009 lymphoblastoid cell viability; series mostly up to 92.2 µM; further: nearly all actives have a fitted effect of over 55% in size; further: potency means the concentration at half of the fitted maximal effect
[3] = Cell Viability - LYMP2-011 (AID 969); details: LYMP2-011 lymphoblastoid cells viability; series mostly up to 92.2 µM; further: nearly all actives have a fitted effect of over 60% in size; further: potency means the concentration at half of the fitted maximal effect
Summary of the method: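 2500 cells/well in complete medium, compound-treated 24 h at 37 C. Viability read as intracellular ATP by CellTiter-Glo luminescence after 30 min at room temperature. AC50 from Hill fits of qHTS concentration-response data.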

[4] = Cell Viability - LYMP2-013 (AID 970); details: LYMP2-013 lymphoblastoid cells viability; series mostly up to 92.2 µM; further: nearly all actives have a fitted effect of over 55% in size; further: potency means the concentration at half of the fitted maximal effect
Summary of the method: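 Human lymphoblastoid LYMP2-013 cells, 2500/well, treated 24 h at 37 C in complete medium; viability as intracellular ATP by CellTiter-Glo luminescence after 30 min. AC50 from Hill fits of qHTS concentration-response.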

[5] = Cell Viability - LYMP2-017 (AID 972); details: LYMP2-017 lymphoblastoid cell viability; series mostly up to 92.2 µM; further: nearly all actives have a fitted effect of over 55% in size; further: potency means the concentration at half of the fitted maximal effect
Summary of the method: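 LYMP2-017 human lymphoblastoid cells (2500/well) settled 5 hr at 37 C, then exposed to compound 24 hr at 37 C in complete medium. Viability taken as intracellular ATP by CellTiter-Glo luminescence after 30 min at RT; AC50 from Hill fits.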

[6] = Cell Viability - LYMP2-019 (AID 973); details: LYMP2-019 lymphoblastoid cell line viability; series mostly up to 92.2 µM; further: nearly all actives have a fitted effect of over 55% in size; further: potency means the concentration at half of the fitted maximal effect
Summary of the method: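 Human lymphoblastoid LYMP2-019 cells (2500/well) preincubated 5 h at 37 C, then treated 24 h at 37 C in complete medium. Viability by CellTiter-Glo ATP luminescence after 30 min at room temperature; AC50 from Hill fits.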

[7] = Cell Viability - LYMP2-021 (AID 974); details: LYMP2-021 lymphoblastoid cells viability; series mostly up to 92.2 µM; further: potency means the concentration at half of the fitted maximal effect
Summary of the method: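 Human lymphoblastoid LYMP2-021 cells, 2500/well in complete medium, treated 24 hours at 37 C. Intracellular ATP by CellTiter-Glo luminescence (30 min, RT); AC50 from Hill fits of concentration-response.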

[8] = Cell Viability - LYMP2-010 (AID 981); details: LYMP2-010 lymphoblastoid cell viability, qHTS; series mostly up to 92.2 µM; further: nearly all actives have a fitted effect of over 55% in size; further: potency means the concentration at half of the fitted maximal effect
Summary of the method: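 Human lymphoblastoid LYMP2-010 cells (2500/well) treated 24 h at 37 C in complete medium; viability read as intracellular ATP by CellTiter-Glo luminescence. AC50 from Hill fits of concentration-response data; tetraoctylammonium bromide positive control.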

[9] = Cell Viability - LYMP2-012 (AID 982); details: LYMP2-012 lymphoblastoid cell viability qHTS; series mostly up to 92.2 µM; further: potency means the concentration at half of the fitted maximal effect
[10] = Cell Viability - LYMP2-016 (AID 984); details: LYMP2-016 lymphoblastoid cell viability, qHTS; series mostly up to 92.2 µM; further: nearly all actives have a fitted effect of over 55% in size; further: potency means the concentration at half of the fitted maximal effect
Summary of the method: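 Human lymphoblastoid cells (LYMP2-016), 2500/well in complete medium, preincubated 5 hr at 37 C, then compound-treated 24 hr at 37 C. Intracellular ATP read by CellTiter-Glo luminescence after 30 min at room temperature; AC50 from Hill-equation concentration-response fits.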

[11] = Cell Viability - LYMP1-003 - Assay at 40 hr (AID 964); details: LYMP1-003 lymphoblastoid viability; series mostly up to 92.2 µM; further: nearly all actives have a fitted effect of over 60% in size; further: potency means the concentration at half of the fitted maximal effect
Summary of the method: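 LYMP1-003 human lymphoblastoid cells, 2500/well, preincubated 5 h at 37 C, then treated with compound for 40 h at 37 C. Intracellular ATP read by CellTiter-Glo luminescence after 30 min at room temperature; AC50 from Hill-equation fits.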

[12] = Cell Viability - LYMP2-005 (AID 967); details: LYMP2-005 lymphoblastoid cell viability; series mostly up to 92.2 µM; further: potency means the concentration at half of the fitted maximal effect
Summary of the method: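 CellTiter-Glo luminescence (cellular ATP) read-out; LYMP2-005 lymphoblastoid cells, 2500/well, 5 h pre-incubation, then 24 h compound exposure at 37 C in complete medium. Tetraoctylammonium bromide positive control; AC50 by standard Hill fit.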

[13] = Cell Viability - LYMP2-004 (AID 966); details: LYMP2-004 lymphoblastoid cell viability, qHTS; series mostly up to 92.2 µM; further: nearly all actives have a fitted effect of over 65% in size; further: potency means the concentration at half of the fitted maximal effect
Summary of the method: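 Lymphoblastoid LYMP2-004 cells, 2500 per well, were preincubated for 5 hr and then treated with compound for 24 h at 37 C in complete medium. Viability was read as cellular ATP by CellTiter-Glo luminescence, and AC50 values were taken from Hill fits to concentration-response data.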

[14] = Cell Viability - LYMP2-023 (AID 975); details: LYMP2-023 lymphoblastoid cell viability; series mostly up to 92.2 µM; further: nearly all actives have a fitted effect of over 55% in size; further: potency means the concentration at half of the fitted maximal effect
Summary of the method: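 LYMP2-023 human lymphoblastoid cells, 2500/well, preincubated 5 hr at 37 C, then compound-treated 24 hr at 37 C in complete medium. CellTiter-Glo luminescence (ATP) after 30 min at room temperature; AC50 from Hill-equation fits; tetraoctylammonium bromide positive control.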

[15] = Cell Viability - LYMP2-025 (AID 976); details: LYMP2-025 lymphoblastoid cell viability; series mostly up to 92.2 µM; further: potency means the concentration at half of the fitted maximal effect
Summary of the method: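 Human lymphoblastoid LYMP2-025 cells, 2500/well, exposed 24 h at 37 C in complete medium in 1536-well qHTS. Viability as cellular ATP by CellTiter-Glo luminescence; AC50 from Hill fits of concentration-response data.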

[16] = Cell Viability - LYMP2-002 (AID 977); details: LYMP2-002 lymphoblastoid cell viability, qHTS; series mostly up to 92.2 µM; further: potency means the concentration at half of the fitted maximal effect
Summary of the method: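 Cytotoxicity is scored as concentration-dependent loss of cellular ATP in a human lymphoblastoid line after 24 hr compound treatment at 37 C. AC50 is obtained by modelling concentration-response data with the Hill equation.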

[17] = Cell Viability - LYMP2-006 (AID 978); details: LYMP2-006 lymphoblastoid cell viability, qHTS; series mostly up to 92.2 µM; further: nearly all actives have a fitted effect of over 60% in size
Summary of the method: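 Human lymphoblastoid cells, 2500 per well, were preincubated 5 hr at 37 C, then exposed to compounds for 24 hr at 37 C in complete medium. Viability was read as intracellular ATP by CellTiter-Glo luminescence; AC50 from Hill-equation fits of qHTS concentration-response data.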

[18] = Cell Viability - LYMP2-007 (AID 979); details: LYMP2-007 lymphoblastoid cell viability; series mostly up to 92.2 µM;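 further: cells exposed to compound for 24 h before reading; nearly all actives have a fitted effect of over 60% in size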; further: potency means the concentration at half of the fitted maximal effect
Summary of the method: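 Human lymphoblastoid LYMP2-007 cells (2500/well) preincubated 5 h at 37 C, then treated 24 h at 37 C in complete medium. Viability by CellTiter-Glo ATP luminescence after 30 min at room temperature; AC50 from Hill fits.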

[19] = Cell Viability - LYMP2-008 (AID 980); details: LYMP2-008 lymphoblastoid cell viability, qHTS; series mostly up to 92.2 µM; further: nearly all actives have a fitted effect of over 60% in size
Summary of the method: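 LYMP2-008 lymphoblastoid cells (2500/well) plated 5 h, then treated 24 h at 37 C in complete medium. Viability read as intracellular ATP by CellTiter-Glo luminescence after 30 min at room temperature; AC50 from Hill fits.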

[20] = Cell Viability - LYMP2-014 (AID 983); details: LYMP2-014 lymphoblastoid cells, viability qHTS; series mostly up to 92.2 µM; further: nearly all actives have a fitted effect of over 50% in size; further: potency means the concentration at half of the fitted maximal effect
Summary of the method: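 LYMP2-014 human lymphoblastoid cells, 2500/well, treated 24 h at 37 C in complete medium; viability by CellTiter-Glo ATP luminescence after 30 min at room temperature. AC50 from Hill fits of qHTS concentration-response; tetraoctylammonium bromide positive control.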

SMILES | Potency [1] | Potency [2] | Potency [3] | Potency [4] | Potency [5] | Potency [6] | Potency [7] | Potency [8] | Potency [9] | Potency [10] | Potency [11] | Potency [12] | Potency [13] | Potency [14] | Potency [15] | Potency [16] | Potency [17] | Potency [18] | Potency [19] | Potency [20]
C=C(CC)C(=O)c1ccc(OCC(=O)O)c(Cl)c1Cl | 50100 nM (active) | 50100 nM (active) | 50100 nM (active) | 50100 nM (active) | 50100 nM (active) | 39800 nM (active) | 39800 nM (active) | 39800 nM (active) | 39800 nM (active) | 39800 nM (active) | – | – | – | – | – | – | – | – | – | –
COc1cccc2c1C(=O)c1c(O)c3c(c(O)c1C2=O)C[C@@](O)(C(C)=O)C[C@@H]3O[C@H]1C[C@H](N)[C@H](O)[C@H](C)O1 | 316 nM (active) | 251 nM (active) | – | 2000 nM (active) | 631 nM (active) | 3980 nM (active) | – | 199 nM (active) | 158 nM (active) | – | 398 nM (active) | 158 nM (active) | – | – | – | – | – | – | – | –
Cc1c2oc3c(C)ccc(C(=O)N[C@@H]4C(=O)N[C@H](C(C)C)C(=O)N5CCC[C@H]5C(=O)N(C)CC(=O)N(C)[C@@H](C(C)C)C(=O)O[C@@H]4C)c3nc-2c(C(=O)N[C@@H]2C(=O)N[C@H](C(C)C)C(=O)N3CCC[C@H]3C(=O)N(C)CC(=O)N(C)[C@@H](C(C)C)C(=O)O[C@@H]2C)c(N)c1=O (I: T[dV]P[Sar][NMeV] / II: T[dV]P[Sar][NMeV]; ester I:1-I:C, II:1-II:C; linker I:N-II:N via Actinocin(9to1)) | – | – | – | – | 10 nM (active) | – | 2.5 nM (active) | – | – | – | 5 nM (active) | – | – | – | – | – | – | – | – | –
C=CCc1ccc(O)c(OC)c1 | inactive | inactive | inactive | inactive | inactive | inactive | inactive | inactive | inactive | inactive | inactive | inactive | inactive | inactive | inactive | inactive | inactive | inactive | inactive | inactive
Nc1ccc(C(=O)O)cc1 | inactive | inactive | inactive | inactive | inactive | inactive | inactive | inactive | inactive | inactive | inactive | inactive | inactive | inactive | inactive | inactive | inactive | inactive | inactive | inactive
CC(=O)Oc1ccc(C(c2ccc(OC(C)=O)cc2)c2ccccn2)cc1 | inactive | inactive | inactive | inactive | inactive | inactive | inactive | inactive | inactive | inactive | inactive | inactive | inactive | inactive | inactive | inactive | inactive | inactive | inactive | inactive
COc1cccc2c1C(=O)c1c(O)c3c(c(O)c1C2=O)C[C@@](O)(C(=O)CO)C[C@@H]3O[C@H]1C[C@H](N)[C@H](O)[C@H](C)O1 | 501 nM (active) | 251 nM (active) | 251 nM (active) | 1000 nM (active) | 631 nM (active) | 631 nM (active) | 398 nM (active) | 251 nM (active) | 199 nM (active) | 251 nM (active) | 398 nM (active) | 398 nM (active) | 501 nM (active) | 398 nM (active) | 501 nM (active) | 251 nM (active) | – | 1000 nM (active) | – | 316 nM (active)
O=C(O)CCCCC(=O)O | inactive | inactive | inactive | inactive | inactive | inactive | inactive | inactive | inactive | inactive | inactive | inactive | inactive | inactive | inactive | inactive | inactive | inactive | inactive | inactive
O=c1ccc2ccccc2o1 | inactive | inactive | inactive | inactive | inactive | inactive | inactive | inactive | inactive | inactive | inactive | inactive | inactive | inactive | inactive | inactive | inactive | inactive | inactive | inactive
COC1=CC(=O)C[C@@H](C)[C@]12Oc1c(Cl)c(OC)cc(OC)c1C2=O | inactive | inactive | inactive | inactive | inactive | inactive | inactive | inactive | inactive | inactive | – | inactive | inactive | inactive | inactive | inactive | inactive | inactive | inactive | inactive
C[C@]12CC[C@@H]3c4ccc(O)cc4CC[C@H]3[C@@H]1CC[C@@H]2O | inactive | inactive | inactive | inactive | inactive | inactive | inactive | inactive | inactive | inactive | inactive | inactive | inactive | inactive | inactive | – | inactive | inactive | inactive | inactive
